# Mcl1-Noxa inh – Mcl-1/Noxa binding inhibitors, primary screen, biochemical, TR-FRET, 1536-well. Induced myeloid leukemia cell differentiation protein Mcl-1 (Homo sapiens), Q07820. TR-FRET Mcl-1/Noxa peptide binding, 2 h. inhibition, % at 21.7 µM. 220,000 tested, 1.5% active;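 active = compounds that cut the protein-peptide binding signal by more than 50% relative to plate controls in a single-dose test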;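 also: His-tagged Mcl-1 with rhodamine Noxa BH3 peptide and terbium anti-His antibody; 0% = Mcl-1 plus Noxa peptide wells and 100% = peptide-only wells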
# Target sequence (Q07820 whole entry, looked up): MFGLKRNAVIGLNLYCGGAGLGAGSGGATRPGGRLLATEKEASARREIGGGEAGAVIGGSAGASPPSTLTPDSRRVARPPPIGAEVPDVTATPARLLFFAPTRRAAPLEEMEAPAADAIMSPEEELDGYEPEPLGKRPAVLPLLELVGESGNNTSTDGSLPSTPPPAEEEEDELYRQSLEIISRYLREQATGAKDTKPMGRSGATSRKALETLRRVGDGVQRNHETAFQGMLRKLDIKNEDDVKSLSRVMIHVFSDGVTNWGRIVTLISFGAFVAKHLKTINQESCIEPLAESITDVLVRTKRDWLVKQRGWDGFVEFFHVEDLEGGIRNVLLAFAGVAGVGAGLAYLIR
# Hck-Nef inh – inhibitors of Nef-activated human Hck kinase, primary screen, biochemical, Z-Lyte FRET, 384-well, Hck-YEEI. Tyrosine-protein kinase HCK (Homo sapiens), P08631. Recombinant Hck-YEEI plus Nef, Z-Lyte FRET kinase assay. inhibition, % at 20 µM. 220,000 tested, 0.68% active. AID 463187, 2010;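 active = Hck-Nef kinase inhibition above about 50%, limit read from the data; inactive = inhibition below that limit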;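 also: 0% = DMSO with Hck plus Nef and 100% = Hck alone without Nef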
# Pf gamet viab – late stage P. falciparum gametocyte viability inhibitors, primary screen, ATP luminescence, HTS | P. falciparum stage V gametocytes, 24 h | inhibition, % at 10.9 µM | 150,000 tested, 0.065% active | AID 743093, 2013;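 active = inhibition above the mean plus 3 SD of compounds within the control limits, set per campaign, cut at about 38% in these data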;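 also: 0% = DMSO wells and 100% = medium only without gametocytes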
# 14-3-3 Bad PPI – inhibitors of 14-3-3 zeta/Bad binding, primary screen, biochemical, TR-FRET, bovine 14-3-3 zeta. TR-FRET 14-3-3zeta/Dy647-pBad peptide displacement, 1 h. AID 781, 2007. 14-3-3 protein zeta/delta (Bos taurus), P63103. inhibition, % at 21.7 µM. 220,000 tested, 0.71% active;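 active = inhibition above about 70%, limit read from the data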;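 also: 0% = full 14-3-3 plus peptide FRET controls and 100% = background without 14-3-3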
# Target sequence (P63103 whole entry, looked up): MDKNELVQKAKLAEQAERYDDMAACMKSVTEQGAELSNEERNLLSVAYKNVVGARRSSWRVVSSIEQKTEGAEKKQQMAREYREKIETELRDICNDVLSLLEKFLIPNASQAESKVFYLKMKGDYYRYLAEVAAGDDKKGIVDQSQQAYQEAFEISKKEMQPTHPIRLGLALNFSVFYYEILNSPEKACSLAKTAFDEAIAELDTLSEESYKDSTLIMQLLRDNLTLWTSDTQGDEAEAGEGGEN
# Bim-Mcl-1 – inhibitors of Bim peptide binding to Mcl-1, primary screen, biochemical, bead-based flow cytometry, multiplex; Bim peptide-Mcl-1 binding; 190,000 tested, 0.1% active; inhibition, % at 10 µM; in the data active = inhibition above about 40%;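 also: 0% = no compound tracer wells and 100% = peptide blocker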
# Mcl1 Bid PPI – Mcl-1/Bid binding inhibitors, primary screen, biochemical, TR-FRET, 1536-well; Induced myeloid leukemia cell differentiation protein Mcl-1 (Homo sapiens), Q07820; TR-FRET Mcl-1/Bid-Dy647 peptide binding; inhibition, % at 21.7 µM; 220,000 tested, 0.97% active; AID 1021, 2008;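 active = compounds that cut the binding signal by more than half at the single screening dose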;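 also: His-tagged Mcl-1 with europium anti-His antibody binding Bid BH3 peptide; 0% = Mcl-1 plus peptide wells and 100% = peptide-only wells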
# * = called active by the depositor; . = no result given; [ ] = dose if it differs, or a comment. Most compounds without a hit are left out; they make up all but 2.9% or so of the library.
SMILES,Mcl1-Noxa inh,Hck-Nef inh,Pf gamet viab,14-3-3 Bad PPI,Bim-Mcl-1,Mcl1 Bid PPI
CN(C1=C(NC(=O)c2ccc(Cl)cc2)C(=O)c2ccccc2C1=O)c1ccccc1,19.1,2.3,10.3,-1.2,-6.0,-53.5
O=C(c1ccccc1O)N1CCOCC1,12.7,-0.7,-11.8,-2.5,.,-32.0
Cc1ccc(C)c(-n2c(-c3ccncc3)n[nH]c2=S)c1,2.6,9.8,12.7,-4.0,.,-40.5
Cc1cc(C(=O)COC(=O)c2ccccc2Br)c(C)n1CC1CCCO1 (centres undefined),5.8,25.3,12.1,-0.7,.,-51.6
CCc1nnc(NC(=O)C2CCN(S(=O)(=O)Cc3ccccc3)CC2)s1,-2.5,0.6,.,9.6,-5.0,3.9
C#CCCCCCCC#CCN(C)C,36.5,3.0,-29.9,46.9,-4.0,54.9*
CC(=O)Nc1ccc2sc(C)nc2c1,5.9,9.2,12.8,3.3,.,17.8
COc1ccc(N2C(=O)CC(S/C(N)=N/N=C/c3ccnc4ccccc34)C2=O)cc1 (centres undefined),35.4,31.1,.,75.4*[fluorescence artefact?],-3.0,81.0*
Cc1cc(C)n(CCc2nc(-c3ccco3)cs2)n1,52.7*,4.6,.,-10.8,-20.0,-33.3
Cc1ccc(-n2cccn2)cc1,10.5,24.7,6.8,-13.1,-3.0,-18.5
O=C(NCCCl)Nc1ccc(Cl)c([N+](=O)[O-])c1,13.9,-10.3,-30.8,-11.9,-1.0,-30.6
CN1c2ccsc2C(O)=C(C(=S)Nc2ccc(F)c(Cl)c2)S1(=O)=O,33.5,3.6,.,10.1,-6.0,54.0*
OCCCN=c1cc(-c2ccccc2)oc2ccc(Cl)cc12,8.0,2.6,.,192.7*[fluorescence artefact?],0.0,-18.5
c1ccc(-c2nc(NCC3CCCO3)c3oc4ccccc4c3n2)cc1 (centres undefined),28.6,-0.5,.,70.5*,0.0,16.8
Cc1ccc(S(=O)(=O)/N=C2/C=C(Sc3ncn[nH]3)C(=O)c3ccccc32)c(C)c1,94.3*,-1.7,.,66.3,11.0,25.9
COc1cnn(-c2ccccc2)c(=O)c1OC,-32.1,16.0,22.1,0.7,.,-16.5
Cc1ccc2nc(C(Cl)(Cl)Cl)nc(N/N=C/c3ccncc3)c2c1,13.8,21.8,-1.0,-21.6,1.0,-27.9
Cc1nc2ccccn2c1P(=O)(N1CCCCC1)N1CCCCC1,-0.4,1.3,.,1.2,-5.0,-13.6
NS(=O)(=O)c1ccc(N/C=C\C(=O)c2ccc3ccccc3c2)cc1,31.4,7.7,.,48.5,-2.0,54.4*
CCc1ccc(OCCCC(=O)Nc2nccs2)cc1,12.9,20.6,-3.8,-2.0,1.0,-12.6
Cc1ccc(C(=O)COC(=O)CNC(=O)c2ccc(N3C(=O)c4ccccc4C3=O)cc2)cc1C,82.9*,2.8,16.6,18.0,-6.0,17.2
CCOc1ccc(C(=O)Nc2cc(-c3nc4ccccc4[nH]3)ccc2C)cc1[N+](=O)[O-],3.1,0.7,-21.1,75.4*,-2.0,-5.3
Cc1ccc(O)c(C(=O)c2cnn(C(=O)COc3ccc(Cl)cc3)c2)c1,-75.1,13.3,1.6,52.4,-5.0,49.0
CN(C)/C=N/c1cc(=O)[nH]c(=O)n1Cc1ccccc1,-11.4,-7.6,-5.8,-4.2,-2.0,-17.4
CCC(C)(C)n1nnnc1C(c1ccc(O)cc1)N1CCc2ccccc2C1 (centres undefined),59.4*,21.1,2.1,-0.8,-2.0,-10.9
SMILES,Mcl1-Noxa inh,Hck-Nef inh,Pf gamet viab,14-3-3 Bad PPI,Bim-Mcl-1,Mcl1 Bid PPI
C=C(C)CNC(=S)N1CCNC(=O)C1CC(=O)OC (centres undefined),8.3,4.9,5.8,1.3,-7.0,-61.9
COc1cc(Cc2ccc(N)c(OC)c2)ccc1N,19.2,2.4,-17.8,-4.1,-2.0,-13.9
COc1cccc(C(=O)NC2CC3CCCC(C2)N3CC(=O)Nc2ccc(N(C)C)cc2)c1 (centres undefined),34.1,-0.4,11.9,9.7,0.0,-44.9
O=C1ON=C(c2ccccc2)/C1=C/c1ccc(OS(=O)(=O)c2ccccc2)cc1,72.2*,6.4,-2.5,48.7,-7.0,17.5
COc1ccccc1C(=O)C1CCCN(Cc2ccc(Oc3ncccn3)cc2)C1 (centres undefined),28.3,20.6,0.8,-6.7,-5.0,-20.0
COc1cccc(C(=O)/C=C/Nc2ccc(S(=O)(=O)Nc3onc(C)c3C)cc2)c1,2.2,3.5,25.2,-0.8,66.0*,-12.2
CCOC(=O)C1CCN(c2c(NCCCN3CCN(Cc4ccccc4)CC3)c(=O)c2=O)CC1,15.9,4.1,0.4,-4.3,0.0,52.4*
COc1cc(/C=N/NC(=O)c2sc3nc(C)cc(C)c3c2N)ccc1O,22.1,51.5*,27.8,3.0,.,-8.8
COc1cnn(-c2ccc(C)cc2)c(=O)c1SCc1ccccc1,-148.0,-0.4,.,11.3,-5.0,-26.9
Cc1cc(=O)oc2cc(OCC3CC(c4ccc(N(C)C)cc4)=NO3)ccc12 (centres undefined),28.7,1.2,4.4,-7.9,-1.0,51.9*
CC1CCN(C(c2ccc(N(C)C)cc2)c2nnnn2C(C)(C)C)CC1 (centres undefined),77.8*,-13.6,-40.2,-2.1,0.0,0.2
CN1CCN(CCCNC(=O)c2ccc(/C=C3/Sc4ccccc4N(Cc4cccc(Cl)c4)C3=O)cc2)CC1,28.3,-9.2,-21.8,77.3*,-1.0,-50.7
COc1ccc2c(c1)C1NC(=S)NC(C)(O2)C1C(=O)Nc1ccccc1C (centres undefined),17.1,0.7,.,2.6,4.0,-58.8
COc1cc2c(cc1OC)CN(Cc1ccccc1)CC2,.,.,-9.1,.,.,.
COC(=O)C1=C(C(=O)OC)C(c2cc(Cl)ccc2O)c2sc(=O)[nH]c2S1 (centres undefined),78.7*,2.3,.,-15.9,5.0,27.0
CCOC(=O)c1cc(-c2ccco2)nc2c1c(C)nn2-c1cccc(Cl)c1,77.5*,6.3,4.5,12.1,0.0,49.3
CC(C(=O)NCC1(c2ccccc2)CCCC1)N1CCCC1 (centres undefined),26.9,-20.2,16.3,18.3,-1.0,-3.5
Oc1ccc(N=Nc2cccc(Cl)c2)cc1C=Nc1ccc(N2CCOCC2)cc1,86.5*,14.4,9.0,15.9,0.0,56.3*
O=C(Nc1cccc([N+](=O)[O-])c1)c1cccc(C(=O)Nc2cccc([N+](=O)[O-])c2)c1,61.5*,-12.1,.,60.7,.,52.9*
O=c1c2cc(NC(=S)N3CCCCCC3)ccc2nc2n1CCCCC2,1.7,6.3,-9.1,-2.9,0.0,-38.7
O=C1/C(=C\c2ccco2)SC(=S)N1c1ccccc1,11.5,1.7,-4.9,2.3,-1.0,-13.3

# Compound activity (PubChem)
